Out of some 2,100 compounds screened, about 760 (36%) were called active. These entries were drawn from the full list. Unmarked numbers belong to inactive results.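 Rule for the calls: active = thallium-flux fluorescence traces judged by eye to show enhanced or reduced glutamate response, manual score 1 or -1, so both directions (some results past the limit were not filed as active); inactive = the rest, including fluorescent or raised-baseline compounds.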

Manual score data for 109 molecules are collected here from PubChem BioAssay AID623868 (Vanderbilt High Throughput Screening Facility, 2012).

A short description of the assay: non-GIRK thallium flux modulation in mGlu8 cells, confirmation, counter-screen for GIRK activator project, cell-based, HEK-293 rmGlu8, no GIRK (AID 623868).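 Note: extra codes mark interference with 3 for fluorescent and 4 for baseline rise.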 The settings on record: thallium flux fluorescence, at 10 µM, actives lie on both sides, codes: 1 enhancer, -1 blocker, 0 none, thallium stimulus containing EC20 glutamate. (The purpose of a counterscreen is to sort out artefacts and off-target activity.)
For `CC(C)n1c(CCC(=O)O)ccc1-c1ccccc1`, the manual score was 0.
With `COc1ccc(S(=O)(=O)NCCC(=O)NC2CCCCCCC2)cc1`, the manual score is 0.
The value for `CCC(CC)c1nnc(NC(=O)C2COc3ccccc3O2)s1` (centres undefined) was 0.
With `Cc1cccc(-n2c(-c3csc(C(C)C)c3)n[nH]c2=S)c1`, the manual score is 1 (active).
`CCCSc1nc(C)nc2c1c(=O)n(C)c(=O)n2C`: the manual score was 0.
For `COc1ccc(Nc2nc(N)nc(CSc3nnc(C)s3)n2)cc1`, the manual score is 0.
The value for `CS(=O)(=O)N(CC(=O)NCc1ccco1)c1ccc(Cl)c(C(F)(F)F)c1` was 0.
The figure for `CCOC(=O)c1ccc(NC(=O)Nc2ccc(OC)c(OC)c2)cc1` is 0.
On to `COC(=O)c1ccc(C(=O)NC(=S)Nc2nc3c(s2)CCCC3)cc1`, for which the manual score is 1 (active).
The figure for `COCCn1nnnc1C(c1ccccc1)N1CCN(c2ccccc2)CC1` (centres undefined) is 0.
Regarding `O=C(NC(=S)Nc1nc2ccccc2s1)c1cccs1`, the manual score is 1 (active).
The figure for `CCc1nc(SCc2ccc(F)cc2)[nH]c(=O)c1C#N` is 3.
The value for `COc1cc(NC(=O)CSc2nccc(C)n2)c(C)cc1[N+](=O)[O-]` was 0.
For `CN(C)c1nc2n(c(=O)n1)C(C#N)CS2` (centres undefined), the manual score is 0.
Consider `Cc1ccccc1C(=O)NNC(=S)NC(=O)c1ccc(Cl)cc1Cl`, for which the manual score was 1 (active).
For `CCN(c1ccccc1)S(=O)(=O)c1ccc(NC(=S)NC(=O)c2ccc(Br)o2)cc1`, the manual score is 1 (active).
The figure for `COc1ccc(C(=O)NNC(=S)NC(=O)c2ccco2)cc1` is 1 (active); for `CCN(CC)CCCNC(=O)c1cc(-c2ccc(Cl)c(Cl)c2)on1` it is 0; for `CCOC(=O)CSc1nc2c(sc3ccccc32)c(=O)n1CCCN1CCOCC1` it is 0.
The figure for `O=c1[nH]c(NCCO)nc2c1C1(CCCCC1)Cc1ccccc1-2` is 0; for `O=C1NC(=O)/C(=C\c2ccccc2Oc2ccc(F)c(F)c2)S1` it is 0.
For the molecule `O=C(CSc1nc(-c2ccccc2)cc(C(F)(F)F)n1)NCCN1CCOCC1`, the manual score was 0.
As for `CC1(C)Cc2nc(NCCN3CCOCC3)c(C#N)cc2CO1`, the manual score is 0.
For the molecule `CS(=O)(=O)c1ccc2nc(NC(=O)Nc3ccc(Cl)c(Cl)c3)sc2c1`, the manual score is 0.
Turning to `CCCc1cc(-c2n[nH]c(=S)n2Cc2ccccc2)cs1`, the manual score is 1 (active).
On to `CCCCN(C)C1=CC2=CC(=C(C#N)C#N)CCC2CC1` (centres undefined), for which the manual score is 3.
With `Cc1cccc(C(=O)N2CCC(Cc3ccccc3)CC2)c1[N+](=O)[O-]`, the manual score was 0.
The figure for `Cc1cccc(NC(=S)N/C(=N/S(=O)(=O)c2ccccc2)c2ccccc2)c1` is 1 (active); for `Cc1cccc(C(=O)CC(=O)c2cc(Cl)ccc2O)c1` it is 0.5; for `O=C(CSc1ccccc1)N(c1ccc(Br)cc1)c1nccs1` it is 0.
As to `CCC(Sc1ccc2nnc(-c3ccc(F)cc3)n2n1)C(=O)OC` (centres undefined), the manual score is -1 (active).
`O=C(N/N=C/c1ccc(Sc2ccccn2)o1)c1cc2ccccc2cc1O`: the manual score is 1 (active).
`CC(C)NC(=S)N/N=C/c1cc(Br)ccc1O`: the manual score was 1 (active).
Take `C=C(C)C1CC=C(C)/C(=N/NC(=O)c2ccc(NC(=O)CCC)cc2)C1` (centres undefined): the manual score is 0.
For the molecule `CCc1ccc(C2=NN(c3ccc(S(N)(=O)=O)cc3)C(c3ccc(F)cc3)C2)cc1` (centres undefined), the manual score was 0.
As for `CC(=O)c1ccc(N2CCCC2)c(F)c1`, the manual score is 0.
Regarding `O=C1CC(c2ccco2)Sc2nc3ccccc3n21` (centres undefined), the manual score was 0.
On to `CC(/C=N/n1c(-c2ccc(Cl)cc2)n[nH]c1=S)=C\c1ccco1`, for which the manual score was 1 (active).
For the molecule `Fc1ccccc1/C=N/NC(=S)Nc1ccc(Cl)cc1Cl`, the manual score is 0.
Regarding `O=C(c1ccccc1Oc1ccccc1)N1CCN(c2ccccc2)CC1`, the manual score is 0.
The figure for `Cc1sc2nc(C3CC3)nc(SCC(=O)N3CC(=O)Nc4ccccc43)c2c1C` is 1 (active); for `Cc1cccc(NC(=O)CN(c2ccc(C(C)C)cc2)S(=O)(=O)c2c(C)nn(C)c2C)n1` it is 0.
On to `CCc1cc2cc(C)ccc2nc1SCC(=O)N1CCN(C(=O)c2ccco2)CC1`, for which the manual score was 0.
On to `O=C(NC(=S)N(CCc1ccccc1)CCc1ccccc1)c1ccco1`, for which the manual score was 1 (active).
On to `C/C(=N\NC(=S)Nc1ccc(F)cc1)c1ccc2c(c1)OCCO2`, for which the manual score was 1 (active).
The figure for `O=C(NC1CC1)c1ccc(CSCc2cccc(F)c2)o1` is 0; for `CCCn1c(SC(C(=O)Nc2cc(C)ccc2OC)c2ccccc2)nc2ccccc2c1=O` (centres undefined) it is 1 (active); for `Cc1ccc(S(=O)(=O)CC(=O)Nc2ccc(S(=O)(=O)Nc3onc(C)c3C)cc2)cc1` it is 0.
With `Cc1cc(C)c2c(c1)/C(=N/NC(=S)Nc1ccc(F)cc1)CCC2`, the manual score is 0.
Turning to `CCCCCC/C(C)=C1/SC(=S)NC1=O`, the manual score is 1 (active).
The value for `O=C(NNS(=O)(=O)c1cc(Cl)cc(Cl)c1)c1sccc1-n1cccc1` was 0; that for `Cc1ccc(NC(=S)c2nc3ccccc3[nH]2)c(C)c1` was 1 (active); that for `COc1ccc(C)cc1S(=O)(=O)Nc1cccc(Cl)c1Cl` was 0.5.
As for `CCCCCCCC1CC(CSC(=N)N)OC1=O` (centres undefined), the manual score was 0.
On to `CCCCCn1nc(-c2ccccc2)c2nc3ccccc3nc21`, for which the manual score was 3.
The figure for `Cc1ccc(C(=O)NC2(C(F)(F)F)N=C3SCCN3C2=O)cc1` (centres undefined) is 0; for `CCOC(=O)c1ccc(NC(=S)NC(=O)COc2ccccc2)cc1` it is 0; for `O=C(Nc1nc(=O)c2ccccc2s1)c1ccc(F)cc1` it is 1 (active).
For the molecule `O=C(NC(=S)N1CCN(c2ccc(Cl)cc2[N+](=O)[O-])CC1)c1ccco1`, the manual score was 1 (active).
The figure for `O=C(COc1ccc(Cl)cc1Cl)Nc1noc2ccccc12` is 0; for `Fc1ccccc1NC(=S)NN(Cc1ccccc1)c1ccccc1` it is 0; for `CC/C(=N\NC(=S)Nc1cc(C)ccc1C)c1ccc(OC(F)F)cc1` it is 0.
As to `CCC1(C)CC(c2csc(N)n2)CCO1` (centres undefined), the manual score was 0.
The value for `Cc1ccc(-c2cc(-c3n[nH]c(=S)o3)c3ccccc3n2)cc1` was 1 (active); that for `CCOC(=O)c1ccccc1Nc1cn(C(C)=O)c2ccccc12` was 0.
As for `COC(=O)[C@H](Cc1ccccc1)NC(=O)NCCC1=CCCCC1`, the manual score was 0.
The value for `Fc1cccc2sc(Nc3nnc(-c4ccccc4)o3)nc12` was 1 (active).
`CC(C)=CCC(C)(C)CNC(=O)NC1CCCCC1`: the manual score is 0.
Regarding `CC1(C)Cc2ccccc2-c2nnc(SCC(=O)N3CCN(c4ccccc4)CC3)n21`, the manual score is 0.
The figure for `Oc1[nH]c2ccccc2c1N=NC(=S)NCC1CCCO1` (centres undefined) is 1 (active); for `CCOC(=O)N1CCN(C(=O)c2oc3ccc(S(=O)(=O)N4CC(C)CC(C)C4)cc3c2C)CC1` (centres undefined) it is 0; for `CCNC(=S)Nc1nc2c(cc1C(=O)OCC)CCCC2` it is 1 (active).
As for `Brc1ccccc1C1=Nn2c(nnc2-c2ccccc2)SC1`, the manual score was 0.
With `O=C(Nc1cccc(Cl)c1)Nc1nccs1`, the manual score was 0.
For `O=C(Nc1ccc(CN2CCOCC2)cc1)c1cc2ccccn2n1`, the manual score was 0.
The figure for `CCc1nc(SCC(=O)N2CC(=O)Nc3ccccc32)c2c(C)c(C)sc2n1` is 1 (active); for `COc1ccc(OC)c(Nc2cc(-c3ccccc3)nc(N)n2)c1` it is 0.
Turning to `Cc1ccc2c(CC(=O)NC3CCCc4ccccc43)coc2c1` (centres undefined), the manual score is 0.
On to `COc1ccc(C(=S)Nc2ccc(N(C)C)cc2)cc1`, for which the manual score is 0.
The figure for `O=C(N/N=C1/C(=O)c2cccc3cccc1c23)c1ccc(Cl)cc1` is 1 (active); for `COc1ccccc1-n1cnnc1SCC(=O)c1cc(C)n(Cc2cccs2)c1C` it is 0; for `N#C/C(=C/C=C/c1ccccc1)C(=O)Nc1ccccc1` it is 0.
`CCCCSc1nc(N)c(NC(=O)c2ccco2)c(=O)[nH]1`: the manual score is 0.
Turning to `Cn1c(=O)cc(OCCCC(=O)NCc2ccc3c(c2)OCO3)c2ccccc21`, the manual score is 0.
Turning to `Fc1ccc(NC(=S)NN=C2CCCCCC2)cc1`, the manual score is 1 (active).
With `CCc1cc(C(=O)NNC(=S)Nc2cccc(C)c2)cs1`, the manual score is 1 (active).
Consider `CCOC(=O)C(C)Sc1nnc(-c2c[nH]c3ccccc23)n1C` (centres undefined), for which the manual score was 0.
In the case of `CCC1CCCCN1C(=O)CSc1nnc(-c2ccco2)o1` (centres undefined), the manual score is 0.
Take `Cc1ccc(C)c(NC(=S)NNC(=O)c2csc3c2CCC(C)C3)c1` (centres undefined): the manual score is 1 (active).
As to `CCOC(=O)c1ccc(N2C(=O)C(O)=C(C(C)=O)C2c2ccccc2)cc1` (centres undefined), the manual score was -0.5.
For `Cc1cc(C(=O)OCC(=O)Nc2ccc(F)cc2)c(C)o1`, the manual score is 0.
For the molecule `CC(C)C(=O)OCC(=O)Nc1ccc(N=Nc2ccccc2)cc1`, the manual score is 0.
For `CCOC(=O)c1cccc(NC(=O)CSc2nnc(-c3cccnc3)n2C)c1`, the manual score was -1 (active).
On to `O=C(Nc1nc(=O)c2ccccc2s1)c1ccc(Cl)cc1`, for which the manual score is 1 (active).
Consider `CN(C)c1nc(OCCNC(=O)COc2ccc(Cl)cc2Cl)nc(N2CCOCC2)n1`, for which the manual score was 0.
In the case of `O=C(Oc1c(Cl)cc(Cl)c2cccnc12)c1cccc([N+](=O)[O-])c1`, the manual score was 1 (active).
On to `Cc1cc(/C=c2/sc3nc4ccccc4n3c2=O)c(C)n1-c1ccccn1`, for which the manual score is 0.
On to `CCCCOc1ccc(C(=O)NNC(=S)NC(=O)CC)cc1`, for which the manual score was 1 (active).
The figure for `O=C(c1ccco1)N1CCN(c2ncnc3scc(-c4cccs4)c23)CC1` is 0.
On to `Cc1ccc(N2C=Nc3ccc(C)c4nc(C)cc2c34)cc1`, for which the manual score is -1 (active).
The figure for `N#Cc1ccsc1NC(=O)CN1CCN(c2ccc(O)cc2)CC1` is 0; for `COc1ccccc1C1=Nn2c(nnc2C2CCCCC2)SC1` it is 0; for `Cc1nc2nc(Cc3ccccc3)[nH]n2c(=O)c1Cc1ccccc1` it is 0.
The value for `COc1ccc(-c2nnc(Nc3nc4c(OC)cccc4s3)o2)cc1` was 1 (active).
In the case of `CC(C)(C)NC(=O)C(c1ccncc1)N(C(=O)c1csnn1)c1ccccc1` (centres undefined), the manual score is 0.
Take `CCOc1ccc2nc(/N=C/c3c(C)[nH]n(-c4ccccc4)c3=O)sc2c1`: the manual score is 1 (active).
In the case of `CCN(CC)CCN1C(=O)c2oc3ccccc3c(=O)c2C1c1ccccc1` (centres undefined), the manual score was 0.5.
Regarding `CN(C)S(=O)(=O)c1ccc(C(=O)Nc2nnc(-c3ccc4c(c3)CCCC4)o2)cc1`, the manual score was 0.
Consider `O=c1c2c(nc3c(-c4ccc(Cl)cc4)c[nH]n13)CCCC2`, for which the manual score is 1 (active).
